An excerpt weighted towards active compounds, which were near 12% of everything screened.
AmpC no deterg: qHTS Inhibitors of AmpC Beta-Lactamase (assay without detergent); AmpC nitrocefin hydrolysis, absorbance 480 nm, 0.0001% Triton; Potency, µM (doses to about 57.1 µM), actives largely listed as inhibitors; 330,000 tested, 0.52% active; also: nearly all actives have a fitted effect of over 20% in size
Target sequence (P00811 whole entry, looked up): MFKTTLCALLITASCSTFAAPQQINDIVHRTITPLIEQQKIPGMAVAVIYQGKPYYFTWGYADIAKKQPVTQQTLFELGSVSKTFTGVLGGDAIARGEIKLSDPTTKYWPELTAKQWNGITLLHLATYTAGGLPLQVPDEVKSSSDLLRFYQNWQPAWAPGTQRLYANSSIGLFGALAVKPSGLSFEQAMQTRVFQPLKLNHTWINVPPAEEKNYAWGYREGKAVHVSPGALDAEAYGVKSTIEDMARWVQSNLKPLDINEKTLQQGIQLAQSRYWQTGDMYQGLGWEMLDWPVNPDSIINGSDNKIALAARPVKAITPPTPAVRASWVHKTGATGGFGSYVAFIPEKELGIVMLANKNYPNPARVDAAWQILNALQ
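20 mM phosphate pH 7.0 + 0.01% (detergent screen) or 0.0001% Triton X-100; 5.3 nM AmpC reagent; cpd preinc 15 min RT; nitrocefin (800 uM stock) to start; A480 q20 s × 4 min; Activity was normalised to no-enzyme and no-compound control wells.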
Pf growth 96h: Primary qHTS for delayed death inhibitors of the malarial parasite plastid, 96 hour incubation. AID 504834, 2011. 320,000 tested, 6.9% active. Potency, µM (highest dose often 28.7 µM), most hits filed as inhibitors. P. falciparum luciferase reporter growth, 96 h
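Plates of compound plus infected erythrocytes (2% hematocrit, 0.05% parasitemia final) incubate 96 hours, 37 C, 5% CO2. Detection reagent added; reduced luminescence from the parasites' luciferase reporter flags inhibition.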
SARS PLpro yeast: qHTS of Yeast-based Assay for SARS-CoV PLP. S. cerevisiae expressing SARS-CoV PLpro, growth rescue. AID 485353, 2010. Potency, µM (top dose mostly 32.9 µM), hits mostly activators. 330,000 tested, 0.19% active; calls by dose curve; also: nearly all actives have a fitted effect of over 55% in size
Sm TGR inh: qHTS Assay for the Inhibitors of Schistosoma Mansoni Peroxiredoxins. Potency, µM (titrated, usually from 114 µM), usual class: inhibitors. 360,000 tested, 3% active. Schistosoma mansoni thioredoxin glutathione reductase (TGR), Q962Y6. purified TGR, DTNB reduction, TNB absorbance 405 nm; also: nearly all actives have a fitted effect of over 60% in size
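First, TGR (20 nM dispensed) and NADPH were mixed with compound. Second, a 15 min room-temperature incubation followed. Third, further NADPH and then DTNB were added to start the reaction. Finally, TNB absorbance was monitored kinetically.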
AmpC inh detg: qHTS Inhibitors of AmpC Beta-Lactamase (assay with detergent) | AmpC hydrolysis of nitrocefin, absorbance 480 nm, 0.01% Triton | P00811 | 370,000 tested, 0.041% active | Potency, µM (series often up to 114 µM), actives largely listed as inhibitors; also: nearly all actives have a fitted effect of over 25% in size
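20 mM phosphate pH 7.0 + 0.01% (detergent screen) or 0.0001% Triton X-100; 5.3 nM AmpC reagent; cpd preinc 15 min RT; nitrocefin (800 uM stock) to start; A480 q20 s × 4 min; Activity was normalised to no-enzyme and no-compound control wells.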
Pf growth 48h: Primary qHTS for delayed death inhibitors of the malarial parasite plastid, 48 hour incubation | P. falciparum luciferase growth in erythrocytes, 48 h | Potency, µM (titrated, usually from 28.7 µM), actives largely listed as inhibitors | 310,000 tested, 5.9% active | AID 504832, 2011
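First compound was added to culture medium, then infected red cells at 0.1% parasitemia and 2% hematocrit (final). After incubation at 37 C under 5% CO2, luciferase detection reagent was dispensed and light output recorded.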
Of the large screens only hits and unclear results are named; the others gave an inactive call. Unless noted, calls follow the shape of the dose curve; as a rule, active = well fitted curve in the direction sought with a large enough effect; inconclusive = small, poorly fitted or top-dose-only effect, or another doubt; inactive = no such curve, though single readings can be large; an effect the other way counts as inactive or inconclusive.

CCc1ccc(NC(=O)[C@H](Cc2ccccc2)NC(=O)C2CCN(C(=O)[C@@H](N)CC(C)C)CC2)cc1	Pf growth 96h inconclusive, Pf growth 48h inconclusive
Cc1cc(=O)oc2cc(OCC(=O)N3CCCC(C)C3)ccc12 (configuration not stated)	none
Cc1onc(-c2ccccc2Cl)c1C(=O)N1CCN=C1SCc1cccnc1	Pf growth 96h 2.1µM
Cc1[nH]c2ccccc2c1/C=N/Nc1ccc([N+](=O)[O-])cc1	AmpC inh detg inconclusive, Pf growth 48h inconclusive
COC(=O)CSc1ccccc1C(=O)OC	none (no result: Pf growth 96h)
CCCCc1nn2c(=O)cc(COC(=O)CNC(=O)c3ccccc3C)nc2s1	none (no result: AmpC no deterg, Pf growth 96h, SARS PLpro yeast, Pf growth 48h)
C[C@@H](C(=O)Nc1nc(-c2ccccn2)cs1)N1C(=O)C2CCCCC2C1=O (some centres not stated)	Pf growth 96h 11.7µM (no result: Pf growth 48h)
CC(C)C[C@H]1CN=C(N(C)C)N1CC1CCCCCC1	Pf growth 96h inconclusive, Pf growth 48h 4.15µM
Cc1ccc(CNc2ccc(N3CCOCC3)c(Cl)c2)cc1	Pf growth 96h 10µM
Cn1c(SCC(=O)Nc2ccc(Cl)cc2F)nnc1-c1ccco1	Pf growth 96h inconclusive, Sm TGR inh 35.5µM
COC(=O)c1ccc(NC(=O)c2nc(S(=O)(=O)Cc3cccc(C)c3)ncc2Cl)cc1	Sm TGR inh 6.3µM
O=C(CCCn1c(=S)[nH]c2cc3c(cc2c1=O)OCO3)NCc1cccc(Cl)c1	Pf growth 96h 9.28µM
CC(=O)c1ccc(NC(=O)c2nc(-c3ccccc3)n(-c3ccccc3Cl)n2)cc1	none (no result: AmpC no deterg, Pf growth 96h, SARS PLpro yeast, Pf growth 48h)
Cc1cccn2c(=O)c3cc(C(=O)NCCc4ccccc4)c(=N)n(Cc4ccco4)c3nc12	Pf growth 96h inconclusive, Pf growth 48h 1.47µM
Cc1ccc(C2/C(=C(/O)c3cnn(-c4ccccc4)c3C)C(=O)C(=O)N2CCN2CCOCC2)o1 (configuration not stated)	Sm TGR inh 22µM (no result: Pf growth 96h, Pf growth 48h)
COc1ccc(-n2nc(C(=O)NCC(=O)N3CCCC(C)C3)c3ccccc3c2=O)cc1Cl (configuration not stated)	Pf growth 48h inconclusive
C=CCN1CC(=O)N2C(C)c3[nH]c4ccccc4c3C[C@H]2C1=O (some centres not stated)	none
Cc1oc(-c2cccc(F)c2)nc1CN1CCCCC1CCn1cccn1 (configuration not stated)	Pf growth 48h 13µM
Cc1cccc(Nc2cc(=O)[nH]c(=O)[nH]2)c1	Pf growth 96h 11.7µM
CC(C)Cn1c(=O)c2sccc2n2c(CCCC(=O)N3CCN(c4ccc(F)cc4)CC3)nnc12	none (no result: AmpC no deterg, Pf growth 96h, SARS PLpro yeast, Pf growth 48h)
COC(=O)[C@@]12CCCN1[C@H](c1ccc(SC3CCCCC3)cc1)[C@H]1C(=O)N(C)C(=O)[C@H]12	Pf growth 96h inconclusive, AmpC inh detg inconclusive, Pf growth 48h 10µM
CC1(c2ccccc2)NC(=O)N(CC(=O)Nc2ccccc2C(=O)NC2CC2)C1=O (configuration not stated)	none
COc1ccccc1C1c2ccc3ccccc3c2Oc2ncn(CCN(C)C)c(=N)c21 (configuration not stated)	Pf growth 96h 2.3µM, Pf growth 48h 3.3µM
O=C(CSc1nc(-c2ccncc2)nn1CC(=O)N1CCCCC1)NC1CCCC1	Sm TGR inh 39.8µM
COCCNc1nc(-c2ccc(OC)cc2)c(-c2ccc(OC)cc2)s1	Pf growth 96h inconclusive, AmpC inh detg inconclusive
COc1ccccc1OCCNC(=O)c1ccc(C)c(S(=O)(=O)N2CCOCC2)c1	Pf growth 96h inconclusive, Pf growth 48h inconclusive
COC(=O)C1(CC2CC(c3cccc(Br)c3)=NO2)CCN(C(=O)OC(C)(C)C)CC1 (configuration not stated)	Pf growth 48h inconclusive
CN1CCN(c2ccc(Cl)cc2NC(=O)CN2C(=O)NC(C)(c3ccccc3)C2=O)CC1 (configuration not stated)	Pf growth 96h inconclusive, Pf growth 48h 2.94µM
CN(C(=O)c1cc2c(=O)n3ccccc3nc2n1C)c1ccccc1	none (no result: AmpC no deterg, Pf growth 96h, SARS PLpro yeast, Pf growth 48h)
COc1cc(NC(=O)C(C)C)ccc1NC(=O)c1ccco1	none
CCN1C(=O)c2ccc(C(=O)NCc3ccco3)cc2C1=O	Pf growth 96h inconclusive
CCC(=O)Nc1cccc(NC(=S)NC(=O)c2cccc(C)c2)c1	Sm TGR inh 39.8µM
COc1ccc(Nc2nc(C)nc3c2nnn3Cc2ccccc2Cl)c(OC)c1	none
COCc1cc(C)nc2c1C(=O)NC(c1ccc(Br)cc1)N2Cc1ccccc1 (configuration not stated)	none (no result: AmpC no deterg, Pf growth 96h, SARS PLpro yeast, Pf growth 48h)
CCOC(=O)C1=C(C)N(C)C(=O)NC1c1ccc(C)s1 (configuration not stated)	none
CCCN1CCC(=O)N([C@H](CSc2ccc(OC)cc2)c2ccccc2)CC1	Pf growth 96h inconclusive, Sm TGR inh 22µM, Pf growth 48h inconclusive
Cc1cccc([C@@H]2[C@@H]3C(=O)N(Cc4ccccc4)C(=O)[C@@H]3[C@]3(Cc4ccccc4)C(=O)N(c4cccc(F)c4)C(=O)N23)c1	Pf growth 96h inconclusive, Pf growth 48h inconclusive
CC(=O)c1c(C)[nH]c(C(=O)OCC(=O)Nc2ccc(Cl)cc2[N+](=O)[O-])c1C	none
O=C(Nc1nc(-c2ccccn2)cs1)c1ccc(-c2ccccc2F)o1	Pf growth 96h inconclusive, Sm TGR inh 25.1µM, Pf growth 48h inconclusive
COc1ccc(/C=N/NC(=O)c2ccccc2O)cc1CN1CCOCC1	none
CN(C)c1ccc(S(=O)(=O)N2CCCCC2)cc1NC(=O)CN1C(=O)NC2(CCCC2)C1=O	Pf growth 96h inconclusive, AmpC inh detg inconclusive, Pf growth 48h 13.1µM (no result: SARS PLpro yeast)
COc1ccc2c(c1)c(C(=O)N/N=C/c1ccc(OC)c(OC)c1)c(C)n2C	Pf growth 96h 15µM
CCN(CC)CCCN(Cc1cc2cc3c(cc2[nH]c1=O)OCO3)C(=S)NCc1ccco1	Pf growth 48h inconclusive
CC[C@@H](C)[C@H](N)C(=O)NC[C@H]1O[C@@H](n2cnc3c(N)ncnc32)[C@H](O)[C@@H]1O	none (no result: Pf growth 96h, Sm TGR inh, AmpC inh detg, Pf growth 48h)
COc1ccc(S(=O)(=O)N(CCCN2CCCC2=O)Cc2cc3c(C)cc(C)cc3[nH]c2=O)cc1	Pf growth 48h 9.28µM
O=C(CCCN1CCC(O)(c2ccc(Br)cc2)CC1)c1ccc(F)cc1	Pf growth 96h 4.1µM, AmpC inh detg inconclusive, Pf growth 48h 8.3µM (no result: SARS PLpro yeast)
CN(C(=S)NC1CCCCC1)C1(c2ccccc2Cl)CCCCC1=O (configuration not stated)	Pf growth 96h inconclusive, Pf growth 48h 12µM
COc1ccc(OCc2cc(C(=O)N(C)Cc3cnccn3)no2)c(Cl)c1	Pf growth 96h inconclusive
CCCOc1cccc(C2/C(=C(/O)c3ccccc3)C(=O)C(=O)N2CCN(C)C)c1 (configuration not stated)	Pf growth 96h inconclusive, SARS PLpro yeast inconclusive
